Assay outcomes (PubChem)
This is a sample that favours compounds with a hit; in the whole collection about 3.4% have one here.
KLK7 zymogen act: activators of human kallikrein-7 zymogen. P49862. purified proKLK7, EDANS-DABCYL substrate fluorescence; 100% is mature enzyme control, 0% vehicle. activation, % at 7 µM. 370,000 compounds, 0.9% hits. AID 652039;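 active = activation above the mean of all tested compounds plus 3 SD, computed per campaign excluding outliers beyond control limits, cut at about 13% in these data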
PLC-gamma1 inh: PLC-gamma1 (human) inhibition, primary screen; inhibition, % at 12.2 µM; purified PLC-gamma1, fluorogenic substrate, fluorescence; P19174; AID 720700; 370,000 compounds, 0.84% hits; in the data active = inhibition above about 9.5%
HGIII-sPLA2 inh: Blocks human group III sPLA2 activity | Q9NZ20 | QFRET BODIPY PC-A2 liposome hydrolysis, fluorescence | inhibition, % at 12.2 µM | 370,000 compounds, 0.56% hits | AID 743126;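 active = inhibition above mean plus 3 SD of compounds lying within the high and low control bounds, cut at about 19% in these data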
ADAM10 inh: inhibitors of human ADAM10; recombinant ADAM10, EDANS/DABCYL FRET peptide cleavage, 3 h; inhibition, % at 7 µM; 370,000 compounds, 0.62% hits; AID 720582;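 active = inhibition above a per-campaign cutoff equal to the mean of compounds falling between control-based bounds plus 3 SD, cut at about 20% in these data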
PLCb3 inh: blocks human PLC-beta3 enzyme activity | Q01970 | Purified PLC-beta3, fluorogenic substrate, fluorescence | inhibition, % at 12.2 µM | 370,000 compounds, 0.18% hits; in the data active = inhibition above about 11%
ADAM17 inh: inhibits human ADAM17 | P78536 | recombinant ADAM17, EDANS/DABCYL FRET peptide cleavage | inhibition, % at 6.95 µM | 370,000 compounds, 0.83% hits;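 active = inhibition above the mean of compounds lying between control limits plus 3 SD, set per campaign, cut at about 8.5% in these data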
Target sequence (P78536 215-824 limits assumed): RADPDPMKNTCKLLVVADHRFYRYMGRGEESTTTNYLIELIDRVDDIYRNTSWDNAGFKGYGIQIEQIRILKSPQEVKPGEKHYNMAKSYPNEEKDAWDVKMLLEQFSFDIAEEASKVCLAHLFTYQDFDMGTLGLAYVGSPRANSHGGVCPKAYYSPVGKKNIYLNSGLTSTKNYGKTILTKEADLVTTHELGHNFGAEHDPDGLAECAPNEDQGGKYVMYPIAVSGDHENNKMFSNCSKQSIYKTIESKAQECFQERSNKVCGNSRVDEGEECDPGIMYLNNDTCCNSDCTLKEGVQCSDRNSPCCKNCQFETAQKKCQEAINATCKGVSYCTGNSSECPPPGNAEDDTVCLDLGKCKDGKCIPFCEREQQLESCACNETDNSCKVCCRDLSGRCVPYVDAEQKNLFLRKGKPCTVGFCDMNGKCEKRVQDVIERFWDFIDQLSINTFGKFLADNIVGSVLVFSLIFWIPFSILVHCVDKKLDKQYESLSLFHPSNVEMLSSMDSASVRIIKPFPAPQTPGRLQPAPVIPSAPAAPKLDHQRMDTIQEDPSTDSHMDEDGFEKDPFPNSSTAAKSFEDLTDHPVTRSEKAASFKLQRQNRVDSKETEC
proKLK7 act conf: proKLK7 activation, confirmation; shares compounds with KLK7 zymogen act; purified proKLK7, EDANS-DABCYL substrate fluorescence; scaled: vehicle 0, mature enzyme 100; activation, % at 7 µM; 3,200 compounds, 68% hits;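 active = activation, as change over the incubation, above the mean of all tested compounds plus 3 SD, cut at about 13% in these data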
EDANS interfere: counter-screen for kallikrein-7 activators: EDANS-DABCYL optical interference; shares compounds with KLK7 zymogen act; EDANS-DABCYL substrate fluorescence interference, no enzyme, 4 h; solvent 0%, active enzyme control 100%; activation, % at 7 µM; 3,200 compounds, 80% hits;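 active = activation above the all-compound mean plus 3 SD, ignoring values outside control-based bounds, cut at about 4.8% in these data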;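 also: value is the 4 h activation minus the activation read at time zero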
EDANS interf: optically interferes with EDANS-DABCYL fluorescence, kallikrein-7 activator counter-screen. shares compounds with KLK7 zymogen act. EDANS-DABCYL peptide fluorescence interference, no enzyme. EC50, µM. 250 compounds, 20% hits. AID 720493;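 active = compounds that raise the fluorescence signal in this interference counterscreen, with EC50 at or below 10 µM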;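 also: intact quenched peptide substrate alone read at 355 nm excitation and 520 nm emission; signal is fluorescence gain from T0 to T4 after four hours at room temperature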
Large screens that a line does not name were inactive (follow-up assays come after a bar, where shown).

Cc1cc(C)c(-c2cc(NC(=O)COC(=O)c3ccc(NC(=O)CC#N)cc3)n(-c3ccccc3)n2)cc1C	none
Cc1ccc(-c2nnn(CC(=O)Nc3nnc(C(C)C)s3)n2)cc1	none
O=C(OCc1nnc(-c2ccc(Cl)cc2)o1)c1ccncc1	none
CCOC(=O)[C@]12CCCC=C1N(CCCOC)C(=O)[C@@H]2CC(=O)N1CCSCC1	none
COCCNC(=S)N(C)[C@H]1C[C@H]2c3[nH]c4ccccc4c3CCN2C(=O)[C@H]1[C@H](C)O	KLK7 zymogen act 51 | proKLK7 act conf 33 | EDANS interfere 34
COCCN1C=C(C(=O)OC)C(c2ccccc2Cl)C(C(=O)OC)=C1	KLK7 zymogen act 42 | proKLK7 act conf inactive | EDANS interfere inactive
CCN(CC(=O)NCc1ccc(F)cc1)C(=O)/C=C/c1cc(OC)ccc1OC	KLK7 zymogen act 69 | proKLK7 act conf 60 | EDANS interfere 66
NC(=O)COc1ccc2cc(-c3ccccc3)c(=O)oc2c1	KLK7 zymogen act 59 | proKLK7 act conf 63 | EDANS interfere 64
C[C@H](O)[C@@H]1C(=O)N2CCc3c([nH]c4ccccc34)[C@@H]2C[C@@H]1N(C)Cc1ccc(Cl)cc1	KLK7 zymogen act 52 | proKLK7 act conf 13 | EDANS interfere 13
COc1cccc(C(=O)Oc2ccc3ccc(=O)oc3c2)c1	KLK7 zymogen act 93 | proKLK7 act conf 616 | EDANS interfere 656
O=C(O)c1ccc(N=c2oc3cc(O)ccc3cc2C(=O)NCc2ccccc2)cc1	none
CC1(C)CC(=O)c2cc(OCC(=O)N3CCOCC3)ccc2O1	KLK7 zymogen act 44 | proKLK7 act conf 71 | EDANS interfere 81
c1cc2c3c(cccc3c1)C(N1CCCCCC1)=N2	KLK7 zymogen act 52 | proKLK7 act conf inactive | EDANS interfere 9.4
CCN(Cc1ccccc1)C(=O)Nc1c(Cl)cccc1Cl	none
CCOc1ccc(N2C(=O)Nc3ccc(Br)cc3C2(O)C(=O)NCCCN(C)C)cc1 (stereo not drawn)	none
O=C(Nc1c(-c2ccc(F)c(F)c2)nc2ncccn12)C1CC1	KLK7 zymogen act 18 | proKLK7 act conf 52 | EDANS interfere 57
CN1CCN(C(=O)c2cnn3c(C(F)(F)F)cc(-c4cccs4)nc23)CC1	KLK7 zymogen act 19 | proKLK7 act conf 29 | EDANS interfere 25
CCOC(=O)c1c(NC(=S)Nc2ccc(OCC)cc2)sc2c1CCN(C)C2	none
COc1cc2c(cc1OC)CN(Cc1ccc(F)cc1)CC2	KLK7 zymogen act 38.5 | proKLK7 act conf 13.9 | EDANS interfere 17.9
COc1cc(/C=N/O)cc(Br)c1OC	none
NC(=O)COc1ccc2cc(-c3ccc(F)cc3)c(=O)oc2c1	KLK7 zymogen act 33 | proKLK7 act conf inactive | EDANS interfere inactive
C[C@H](O)[C@@H]1C(=O)N2CCc3c([nH]c4ccccc34)[C@@H]2C[C@@H]1N(C)C(=O)NC1CCCCC1	KLK7 zymogen act 36 | proKLK7 act conf 26 | EDANS interfere 21 | EDANS interf 8.4
CN(C)c1oc(/C=C/c2ccccc2)nc1C#N	KLK7 zymogen act 58 | proKLK7 act conf 69 | EDANS interfere 62
CCOC(=O)c1c(-c2ccccc2)oc2ccc(OCC(=O)O)cc12	KLK7 zymogen act 25.2 | proKLK7 act conf 25.3 | EDANS interfere 25.4
Cn1c(N)nc2nc(CCc3ccccc3)c(=O)[nH]c2c1=O	KLK7 zymogen act 13 | proKLK7 act conf 34 | EDANS interfere 30
Cc1ccc(S(=O)(=O)N2C[C@@H](C)[C@]3(C2)[C@H](O)[C@H](OC(=O)NCc2ccco2)C[C@H]2C(=O)N(c4ccccc4)C(=O)[C@H]23)cc1	none
COCCN(C(=O)c1ccc(-c2ccc(Cl)cc2)o1)c1c(N)n(Cc2ccccc2)c(=O)[nH]c1=O	KLK7 zymogen act 38.9 | proKLK7 act conf 28.6 | EDANS interfere 29.6
CCn1nc(NC(=O)C(C)C)c2cc3cccc(C)c3nc21	KLK7 zymogen act 62.4 | proKLK7 act conf inactive | EDANS interfere inactive
CN(CCC#N)C(=O)COC(=O)c1ccccc1OCc1ccccc1Cl	none
Cc1cc(Oc2ccccc2)nc(N)n1	none
CCOC(=O)c1ccc(C(=O)OCC)c(NC(=S)Nc2ccc([N+](=O)[O-])cc2OC)c1	KLK7 zymogen act 13.2 | proKLK7 act conf inactive | EDANS interfere 6.9
CCC(=O)N1CCC1(C)C(=O)Nc1ccc2scnc2c1 (stereo not drawn)	none
C[C@H]1[C@@H]2C[C@@]3(O[C@H](c4ccccn4)N=C3C[C@@H]1c1ccccc1)N(Cc1ccncc1)C2=O	none
CCN(CC(=O)Nc1cc(Cl)ccc1C)C(=O)c1ccc2c(=O)n3c(nc2c1)CCC3	none
CN(Cc1ccccc1F)Cc1cc(=O)oc2cc(O)c(Cl)cc12	KLK7 zymogen act 59.6 | proKLK7 act conf 68.5 | EDANS interfere 60.7
Cc1cc(=O)oc2cc(O)cc(O)c12	KLK7 zymogen act 65.8 | proKLK7 act conf 67.3 | EDANS interfere 76.4
CCOc1c2ccc(C(=O)NCc3ccc4c(c3)OCO4)cc2nn1CCOC	KLK7 zymogen act 13 | proKLK7 act conf inactive | EDANS interfere inactive
O=C(COC(=O)Cc1ccc(Cl)cc1)NCc1ccco1	none
COC(=O)C1=C(C)N(Cc2ccccc2C(F)(F)F)C(=NCc2cc(OC)c(OC)c(OC)c2)NC1CCc1ccccc1 (stereo not drawn)	none
CCn1c(SCC(=O)NCCc2ccccc2)nc2c([nH]c3ccccc32)c1=O	none
Cc1ccccc1CN1[C@@H](C)[C@H](c2ccccc2)Oc2cccc(NCC(C)C)c2S1(=O)=O	none
Cc1cc(C)c2nc(N(CCCN(C)C)C(=O)C3=COCCO3)sc2c1	none
COc1ccc(N(CC(=O)NCc2ccc(F)cc2)C(=O)c2snc(C(N)=O)c2N)cc1OC	KLK7 zymogen act 15 | proKLK7 act conf inactive | EDANS interfere inactive
COc1ccc2c(C)cc(=O)oc2c1OCC(O)CN1CCOCC1 (stereo not drawn)	KLK7 zymogen act 15.3 | proKLK7 act conf inactive | EDANS interfere 10.2
COc1ccccc1-n1c(N)c(C(=O)NCC2CCCO2)c2nc3ccccc3nc21 (stereo not drawn)	KLK7 zymogen act 14 | proKLK7 act conf inactive | EDANS interfere inactive
